From PubChem BioAssay (NCATS)
Inconclusive results are not listed. For some assays here: Entries with a potency or affinity are not part of this list. Active and inactive are the calls of the source.

Experiments:
[1] = Ebola virus entry assay, blue channel (ratio component)
[2] = Ebola virus entry assay, reporter ratio channel; AC50: Channel type: primary unless noted; outcome: Channel type: primary unless noted
[3] = qHTS assay for measurement of the activity of small molecule inhibitors on Zika virus induced Caspase-3 activity in human astrocytoma cells (AID 1224859; active = well fitted curve in the direction sought with a large enough effect; an effect the other way counts as inactive or inconclusive;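 note: plate controls were ZIKV-infected untreated cells for no effect and uninfected cells for full effect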); conditions: SNB-19 ZIKV-induced caspase-3/7, luminescence, 6 h; series mostly up to 45.7 µM
How it was run: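 Compound added 1 h pre-infection; ZIKV 2 FFU/cell on SNB-19 cells, 6 h, 37 C/5% CO2. Caspase-Glo 3/7 luminescence; values as % inhibition of ZIKV-induced caspase activity.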

[4] = qHTS assay to identify small molecule inhibitors of chordoma cells - UCH-1 (AID 1259355; active = well fitted curve in the direction sought with a large enough effect; an effect the other way counts as inactive or inconclusive; note: % is set by controls: 0 for no effect and ±100 for the full control effect; nearly all actives have a fitted effect of over 55% in size); conditions: UCH-1 chordoma viability, CellTiter-Glo, 48 h, combination; series mostly up to 46.1 µM
How it was run: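 800 cells/well, overnight attach; compounds pinned at 15 concs, then auranofin/camptothecin/doxorubicin/rubitecan/topotecan combo added; 48hr 37 C, 5% CO2; CellTiter-Glo, 30min RT, luminescence.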

[5] = qHTS assay to identify small molecule inhibitors of chordoma cells - UCH-2 (AID 1259356; active = well fitted curve in the direction sought with a large enough effect; an effect the other way counts as inactive or inconclusive; note: % is set by controls: 0 for no effect and ±100 for the full control effect); conditions: UCH-2 chordoma viability, CellTiter-Glo ATP luminescence, 48 h; series mostly up to 46.1 µM
[6] = Ebola virus entry cell assay, ratio channel
[7] = Ebola virus entry reporter assay, green channel fluorescence
[8] = High-throughput drug toxicity screening in the BPDCN cell line Gen2.2 (AID 1224824); conditions: Gen2.2 BPDCN cells; at 45.8 µM (top of the series) unless noted;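 note: cells exposed to compounds for 48 h before reading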
How it was run: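 CellTiter-Glo luminescence after 48 h compound exposure of Gen2.2 cells; percent activity set with DMSO as 100% and bortezomib (9.2 uM final) as 0%. Cells seeded at 500 per well, RPMI + 10% FBS, 37 °C.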

[9] = High-throughput drug toxicity screening in the BPDCN cell line Cal-1 (AID 1224825); conditions: Cal-1 BPDCN cell viability, qHTS; at 45.8 µM (top of the series) unless noted
How it was run: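 Percent activity derived from CellTiter-Glo luminescence, scaling DMSO to 100% and 9.2 uM final bortezomib to 0%. BPDCN Cal-1 cells (500/well, RPMI plus 10% FBS) incubated with compounds 48 hours at 37C before reading.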

[10] = qHTS assay for measurement of the activity of small molecule inhibitors on Zika virus induced Caspase-3 activity in human iPSC derived neural progenitor cells (hNPCs) (AID 1224857; active = well fitted curve in the direction sought with a large enough effect; an effect the other way counts as inactive or inconclusive; note: % of control where 0% means no effect; nearly all actives have a fitted effect of over 65% in size); conditions: hNPCs ZIKV-induced caspase-3/7, Caspase-Glo luminescence, 6 h; series mostly up to 45.7 µM
How it was run: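 Values are percent inhibition of virus-induced caspase-3/7 signal, scaled between uninfected cells and ZIKV-infected cells. Infection used 2 FFU/cell for 6 h after 1 h compound exposure.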

[11] = qHTS Screen of the MIPE 4.0 Collection Against Ewings Sarcoma (RDES) (AID 1259252; active = well fitted curve in the direction sought with a large enough effect; an effect the other way counts as inactive or inconclusive;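 note: 100% = DMSO-treated cells and 0% = medium-only wells without cells; nearly all actives have a fitted effect of over 35% in size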); conditions: RD-ES Ewing sarcoma viability, CellTiter-Glo, 48 h; series mostly up to 45.8 µM
How it was run: (§1)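 CellTiter-Glo luminescence after 48 h compound exposure (titration) gave viability; percent activity used DMSO-treated cells as no inhibition and medium-only wells as full inhibition. Cells grown in RPMI/5% FBS, dosed 4 h post-seeding.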

[12] = qHTS Screen of the MIPE 4.0 Collection Against Ewings Sarcoma (TC71) (AID 1259253; active = well fitted curve in the direction sought with a large enough effect; an effect the other way counts as inactive or inconclusive;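 note: 100% = DMSO-treated cells and 0% = medium-only wells without cells; nearly all actives have a fitted effect of over 40% in size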); conditions: TC71 Ewing sarcoma viability, CellTiter-Glo, 48 h; series mostly up to 45.8 µM
How it was run: as §1

[13] = qHTS Screen of the MIPE 4.0 Collection Against Ewings Sarcoma (EW8) (AID 1259255; active = well fitted curve in the direction sought with a large enough effect; an effect the other way counts as inactive or inconclusive;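 note: 100% = DMSO-treated cells and 0% = medium-only wells without cells; nearly all actives have a fitted effect of over 35% in size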); conditions: EW8 Ewing sarcoma viability, CellTiter-Glo, 48 h; series mostly up to 45.8 µM
How it was run: as §1

[14] = qHTS Screen of the MIPE 4.0 Collection Against Ewings Sarcoma (TC32) (AID 1259256; active = well fitted curve in the direction sought with a large enough effect; an effect the other way counts as inactive or inconclusive;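 note: 100% = DMSO-treated cells and 0% = medium-only wells without cells; nearly all actives have a fitted effect of over 45% in size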); conditions: TC32 Ewing sarcoma viability, CellTiter-Glo, 48 h; series mostly up to 45.8 µM
How it was run: as §1

[15] = P-glycoprotein substrates identified in KB-3-1 adenocarcinoma cell line, qHTS therapeutic library screen (AID 1346986; active = well fitted curve in the direction sought with a large enough effect; an effect the other way counts as inactive or inconclusive; note: nearly all actives have a fitted effect of over 60% in size); conditions: KB-3-1 parental cells viability, CellTiter-Glo, 72 h; at 44.5 µM (top of the series) unless noted
How it was run: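 Viability read by CellTiter-Glo after 72 h compound exposure in dose-response of KB-3-1 and KB-8-5-11 (P-gp-high) cells. Hits needed AC50 < 10 uM, >50% maximum response and curve class -1.1 to -2.4. Cherry-picks retested ± tariquidar, including pcDNA/MDR-19 HEK-293 pair.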

[16] = Immunotoxin (HA22) sensitization/mitigation study. Vehicle arm (PBS) (AID 1159510); conditions: cancer cells viability with PBS vehicle (HA22 study); series mostly up to 46.1 µM; note: potency is the fitted concentration of half-maximal effect
[17] = Immunotoxin (SS1P) sensitization/mitigation study. Vehicle arm (DMEM) (AID 1159513); conditions: cell viability with vehicle (DMEM); series mostly up to 46.1 µM; note: potency is the fitted concentration of half-maximal effect

For `CC(C)(C)NCC(O)c1cc(O)cc(O)c1` (configuration not stated), the outcome [1] was “inactive”.

With `CCN[C@H](C)Cc1cccc(C(F)(F)F)c1` the AC50 [2] was 31.6 µM (active) and the outcome [3] was “inactive”.

For `CN1CCC(O)(c2ccc(F)cc2)C(C(=O)c2ccc(F)cc2)C1` (configuration not stated), the outcome [2] was “inactive”, the outcome [1] was “inactive” and the outcome [3] was “inactive”. The outcome [4] was “inactive” and the outcome [5] was “inactive”.

With `NCCCCCC(=O)O` the outcome [2] was “inactive” and the outcome [6] was “inactive”.

In the case of `C=CC1=C(C(=O)O)N2C(=O)[C@@H](NC(=O)/C(=N/OCC(=O)O)c3csc(N)n3)[C@H]2SC1` (stereo in doubt), the outcome [7] is reported as “inactive” and the outcome [6] is reported as “inactive”.

For `CCOc1cc(CC(=O)N[C@@H](CC(C)C)c2ccccc2N2CCCCC2)ccc1C(=O)O`, the outcome [7] was “inactive” and the outcome [6] was “inactive”.

With `CC(C)c1cccc(C(C)C)c1O` the outcome [1] was “inactive”, the cell viability, % of control (lower = more cytotoxic) [8] was 123% and the viability (% of control) [9] was 113%. For the same molecule, the outcome [10] was “inactive”, the outcome [3] was “inactive” and the Potency [11] was “inactive”. The Potency [12] was “inactive”, the outcome [13] was “inactive” and the Potency [14] was “inactive”. The outcome [4] was “inactive” and the outcome [5] was “inactive”.

For `CCCCC(=O)N(Cc1ccc(-c2ccccc2-c2nn[nH]n2)cc1)[C@@H](C(=O)O)C(C)C`, the outcome [7] was “inactive” and the outcome [6] was “inactive”.

With `CCCCC/C=C\C/C=C\C/C=C\C/C=C\CCCC(=O)NCC(=O)O` the outcome [2] was “inactive”, the outcome [1] was “inactive” and the outcome [3] was “inactive”. The activity, negative = inhibition [4] was -4.51% [at 4.2 µM] (inactive) and the activity change, negative = inhibition [5] was -22% [at 4.61 µM] (inactive).

For `C[C@]12CC[C@@H]3c4ccc(OC(=O)N(CCCl)CCCl)cc4CC[C@H]3[C@@H]1CC[C@@H]2O`, the outcome [2] was “inactive”, the outcome [1] was “inactive” and the outcome [3] was “inactive”. For the same molecule, the outcome [4] was “inactive”.

With `N[C@@H](Cc1cc(I)c(Oc2ccc(O)c(I)c2)c(I)c1)C(=O)O` the outcome [7] was “inactive” and the outcome [6] was “inactive”.

In the case of `CCNC(=O)[C@@H]1CCCN1C(=O)[C@H](CCCN=C(N)N)NC(=O)[C@H](CC(C)C)NC(=O)[C@@H](CC(C)C)NC(=O)[C@H](Cc1ccc(O)cc1)NC(=O)[C@H](CO)NC(=O)[C@H](Cc1c[nH]c2ccccc12)NC(=O)[C@H](Cc1cnc[nH]1)NC(=O)[C@@H]1CCC(=O)N1`, the outcome [7] is reported as “inactive” and the outcome [6] is reported as “inactive”.

With `CCCCC(C)(O)C/C=C/[C@H]1[C@H](O)CC(=O)[C@@H]1CCCCCCC(=O)OC` (some centres not stated) the outcome [7] was “inactive” and the outcome [6] was “inactive”.

In the case of `OCCOCCN1CCN(C2=Nc3ccccc3Sc3ccccc32)CC1`, the outcome [1] is reported as “inactive”, the outcome [7] is reported as “inactive” and the outcome [6] is reported as “inactive”.

For `CNC(C)[C@@H]1CC[C@@H](N)[C@@H](O[C@H]2[C@H](O)[C@@H](O[C@H]3OC[C@](C)(O)[C@H](NC)[C@H]3O)[C@H](N)C[C@@H]2N)O1` (some centres not stated), the outcome [7] was “inactive” and the outcome [6] was “inactive”.

With `C=C[C@H]1CN2CC[C@H]1C[C@H]2[C@H](O)c1ccnc2ccc(OC)cc12` the AC50 [2] was 22.4 µM (active) and the outcome [6] was “inactive”.

With `OCC(S)CS` (configuration not stated) the outcome [7] was “inactive” and the outcome [6] was “inactive”.

For `C[C@]12CC[C@H]3[C@@H](CCC4=CC(=O)CC[C@@H]43)[C@@H]1CC[C@@H]2OC(=O)CCC1CCCCC1`, the outcome [2] was “inactive”, the outcome [1] was “inactive” and the outcome [3] was “inactive”.

With `C=C1[C@H](CO)[C@@H](O)C[C@@H]1n1cnc2c(=O)[nH]c(N)nc21` the outcome [7] was “inactive” and the outcome [6] was “inactive”.

With `C=CC(N)CCC(=O)O` (configuration not stated) the outcome [7] was “inactive” and the outcome [6] was “inactive”.

For `CCCCCN(C)CCC(O)(P(=O)(O)O)P(=O)(O)O`, the outcome [7] was “inactive”, the outcome [6] was “inactive” and the outcome [4] was “inactive”. For the same molecule, the outcome [15] was “inactive”.

In the case of `CO[C@H]1C=CO[C@@]2(C)Oc3c(C)c(O)c4c(O)c(c5c(nc6cc(C)ccn65)c4c3C2=O)NC(=O)/C(C)=C\C=C[C@H](C)[C@H](O)[C@@H](C)[C@@H](O)[C@@H](C)[C@H](OC(C)=O)[C@@H]1C`, the outcome [6] is reported as “inactive”.

For `CC(C)c1nc(N(C)S(C)(=O)=O)nc(-c2ccc(F)cc2)c1/C=C/C(O)CC(O)CC(=O)O` (configuration not stated), the outcome [7] was “inactive” and the outcome [6] was “inactive”.

With `CCC(=O)OC(OP(=O)(CCCCc1ccccc1)CC(=O)N1C[C@H](C2CCCCC2)C[C@H]1C(=O)O)C(C)C` (some centres not stated) the outcome [7] was “inactive” and the outcome [6] was “inactive”.

For `Nc1nc2[nH]cc(CCc3ccc(C(=O)N[C@@H](CCC(=O)O)C(=O)O)cc3)c2c(=O)[nH]1`, the outcome [7] was “inactive”, the outcome [6] was “inactive” and the Potency [16] was 59 nM (active). For the same molecule, the Potency [17] was 187 nM (active).

With `CN1CCN2c3ncccc3Cc3ccccc3C2C1` (configuration not stated) the outcome [6] was “inactive”.

With `CC[C@H](C)C(=O)O[C@H]1C[C@H](O)C=C2C=C[C@H](C)[C@H](CC[C@@H](O)C[C@@H](O)CC(=O)O)[C@H]21` the outcome [6] was “inactive”.

With `CCCCCCCCCCCCCCCC(=O)OCCC1CCN(CCCN2c3ccccc3Sc3ccc(S(=O)(=O)N(C)C)cc32)CC1` the outcome [6] was “inactive”.

In the case of `CC=CC1=C(C(=O)O)N2C(=O)[C@H](NC(=O)[C@H](N)c3ccc(O)cc3)[C@@H]2SC1`, the outcome [6] is reported as “inactive”.

With `CCOC(=O)CCC(=O)O[C@H]1[C@H](O[C@@H]2[C@@H](C)[C@H](O[C@H]3C[C@@](C)(OC)[C@@H](O)[C@H](C)O3)[C@@H](C)C(=O)O[C@H](CC)[C@@](C)(O)[C@H](O)[C@@H](C)C(=O)[C@H](C)C[C@@]2(C)O)O[C@H](C)C[C@@H]1N(C)C` the outcome [7] was “inactive” and the outcome [6] was “inactive”.
